According to PubChem BioAssay (EPA / NIEHS):
Inconclusive results are not listed. Calls of active or inactive are those of the source. How the source made its calls, unless noted: active means hit-call score of the fitted dose curve at least 0.9, where 1 is the maximum; inactive means score below 0.9.

Each compound was assayed against Nuclear receptor subfamily 4 group A member 2 (Homo sapiens) (UniProt P43354) (assay: ATG_NURR1_TRANS: Attagene TRANS-FACTORIAL HepG2 Assay for human Nuclear Receptor Related Protein 1 (NURR1) (AID 2282985; active means hit-call score of the fitted dose curve at least 0.9, where 1 is the maximum)). Conditions: HepG2 Attagene TRANS reporter, mRNA readout.
Chain of Nuclear receptor subfamily 4 group A member 2 (Homo sapiens) (P43354 whole entry, looked up): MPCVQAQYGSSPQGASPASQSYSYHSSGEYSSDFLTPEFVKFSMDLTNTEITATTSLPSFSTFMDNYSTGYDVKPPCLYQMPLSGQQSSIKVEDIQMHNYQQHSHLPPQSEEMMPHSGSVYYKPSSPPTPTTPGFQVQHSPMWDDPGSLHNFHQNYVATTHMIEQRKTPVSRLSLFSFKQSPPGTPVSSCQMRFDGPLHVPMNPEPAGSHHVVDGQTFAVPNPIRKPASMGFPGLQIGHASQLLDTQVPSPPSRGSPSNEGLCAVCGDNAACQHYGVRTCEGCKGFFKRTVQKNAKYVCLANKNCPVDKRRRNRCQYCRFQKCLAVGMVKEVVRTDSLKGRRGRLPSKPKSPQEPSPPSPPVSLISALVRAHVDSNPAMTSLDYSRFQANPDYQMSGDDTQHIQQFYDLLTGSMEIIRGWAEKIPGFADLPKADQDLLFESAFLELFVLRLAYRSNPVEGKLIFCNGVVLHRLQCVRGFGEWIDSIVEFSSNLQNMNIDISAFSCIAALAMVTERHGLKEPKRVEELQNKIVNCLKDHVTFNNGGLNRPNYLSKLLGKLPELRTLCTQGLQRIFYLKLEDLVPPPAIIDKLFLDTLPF
Outline: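 Endpoint: reporter mRNA increase relative to DMSO. HepG2 cells transfected with reporter units, treated 24 h; RNA processed by RT-PCR, labelling, HpaI digestion and capillary electrophoresis.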

Compound | outcome | AC50
O=C(c1ccccc1)C(O)c1ccccc1 (stereo unspecified) | inactive | –
O=CCc1ccccc1 | inactive | –
Nc1ccc2c(O)cc(S(=O)(=O)O)cc2c1 | inactive | –
CCc1ccc(O)c(OC)c1 | inactive | –
C=C(C)C(=O)OCCOC1CC2CC1C1C=CCC21 (stereo unspecified) | inactive | –
O=C1OC(=O)c2c(Br)c(Br)c(Br)c(Br)c21 | inactive | –
COC(=O)c1ccc(C)cc1C1=NC(C)(C(C)C)C(=O)N1 (stereo unspecified) (tested in a mixture with another compound) | inactive | –
CC(=O)c1ccccn1 | inactive | –
CCN(CCN)c1cccc(C)c1 | inactive | –
CCCC(C)=O | inactive | –
OCC(O)c1ccccc1 (stereo unspecified) | inactive | –
Cc1occc(=O)c1OC(=O)C(C)C | inactive | –
CCOc1ccccc1O | inactive | –
CC(C)(N=C=O)c1cccc(C(C)(C)N=C=O)c1 | inactive | –
O=C1NC2NC(=O)NC2N1 (stereo unspecified) | inactive | –
CCCCCCCCCCCC(=O)OCC(O)CO (stereo unspecified) | – | 132 µM (active)
CC(C)(CO)[C@@H](O)C(=O)NCCC(=O)O | inactive | –
CCC(C)c1cc([N+](=O)[O-])cc([N+](=O)[O-])c1OC(=O)OC(C)C (stereo unspecified) | – | 27.1 µM (active)

The compounds below were run against Transcriptional activator Myb (Homo sapiens) (UniProt P10242) (assay: ATG_Myb_CIS: Attagene CIS-FACTORIAL HepG2 Assay for human Myeloblastosis (Myb) Proto-Oncogene Transcription Factor (AID 2282986)). Conditions: HepG2 Attagene CIS-FACTORIAL Myb reporter transcription; actives raise or lower the signal.
Chain of Transcriptional activator Myb (Homo sapiens) (P10242 whole entry, looked up): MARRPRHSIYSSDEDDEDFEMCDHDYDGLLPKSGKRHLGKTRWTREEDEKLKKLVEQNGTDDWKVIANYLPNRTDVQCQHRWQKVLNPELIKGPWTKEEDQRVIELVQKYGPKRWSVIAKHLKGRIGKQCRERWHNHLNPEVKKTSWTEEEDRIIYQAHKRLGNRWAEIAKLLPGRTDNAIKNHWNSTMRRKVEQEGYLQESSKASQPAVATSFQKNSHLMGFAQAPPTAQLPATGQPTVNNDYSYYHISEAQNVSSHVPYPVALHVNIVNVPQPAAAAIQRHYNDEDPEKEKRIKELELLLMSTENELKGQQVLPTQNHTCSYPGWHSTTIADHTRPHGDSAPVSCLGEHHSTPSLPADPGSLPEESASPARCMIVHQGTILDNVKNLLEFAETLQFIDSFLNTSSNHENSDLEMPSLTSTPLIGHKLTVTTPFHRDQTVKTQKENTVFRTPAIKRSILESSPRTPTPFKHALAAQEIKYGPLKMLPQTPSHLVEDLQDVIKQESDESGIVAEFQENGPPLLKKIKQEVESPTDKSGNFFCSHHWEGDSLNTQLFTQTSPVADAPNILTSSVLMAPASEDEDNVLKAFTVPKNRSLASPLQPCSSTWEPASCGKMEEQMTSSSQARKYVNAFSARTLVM
Outline: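 Transiently transfected HepG2 cells carrying a multiplexed cis-promoter reporter set report endogenous Myb activity after 24 h compound exposure. Reporter mRNA is read by RT-PCR with capillary electrophoresis of fluorescent products, fitted bidirectionally against DMSO.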

Compound | outcome | AC50
O=C(c1ccccc1)C(O)c1ccccc1 (stereo unspecified) | inactive | –
C=CC(=O)OCCC#N | inactive | –
Cc1ncc([N+](=O)[O-])n1CCO | inactive | –
C=C(C)C(=O)OCCOCCOCCOC(=O)C(=C)C | inactive | –
C/C=C(\C)C(=O)OCCc1ccccc1 | inactive | –
O=CCc1ccccc1 | inactive | –
CCCC(=O)C(CC)Sc1ccoc1C (stereo unspecified) | inactive | –
COC(CC(C)CCCC(C)(C)O)OC (stereo unspecified) | inactive | –
CCC1CCCCC1 | inactive | –
CN(C)c1ccncc1 | inactive | –
CCCCCCCCCC(C)C=O (stereo unspecified) | inactive | –
CC(C)NCC(O)COc1ccc(CC(N)=O)cc1 (stereo unspecified) | inactive | –
CCCCCCOC(=O)C(C)C | inactive | –
O=C(O)CCCCCCCCCCCC(=O)O | inactive | –
CCCC(O)C(O)CO (stereo unspecified) | inactive | –
CCCCCCOCCOCCO | inactive | –
CCc1ccc(O)c(OC)c1 | inactive | –
CC(C)c1ccccc1O | inactive | –

Compound | outcome | AC50
C=C(C)C(=O)OCCOC1CC2CC1C1C=CCC21 (stereo unspecified) | inactive | –
O=C1OC(=O)c2c(Br)c(Br)c(Br)c(Br)c21 | inactive | –
CCOc1ccc(N=Nc2ccc(C=Cc3ccc(N=Nc4ccc(OCC)cc4)cc3S(=O)(=O)O)c(S(=O)(=O)O)c2)cc1 | inactive | –
COC(=O)c1ccc(C)cc1C1=NC(C)(C(C)C)C(=O)N1 (stereo unspecified) (tested in a mixture with another compound) | inactive | –
CC(=O)c1ccccn1 | inactive | –
CC1(C)CCC[C@]2(C)[C@H]3CCO[C@]3(C)CC[C@@H]12 | inactive | –
CCCCSCCCC | inactive | –
CCN(CCN)c1cccc(C)c1 | inactive | –
CCCC(C)=O | inactive | –
OCC(O)c1ccccc1 (stereo unspecified) | inactive | –
Cc1occc(=O)c1OC(=O)C(C)C | inactive | –
CCOc1ccccc1O | inactive | –
CC(C)(N=C=O)c1cccc(C(C)(C)N=C=O)c1 | inactive | –
O=C1NC2NC(=O)NC2N1 (stereo unspecified) | inactive | –
COc1cccc(OC)c1O | inactive | –
CCC(C)c1cc([N+](=O)[O-])cc([N+](=O)[O-])c1OC(=O)OC(C)C (stereo unspecified) | – | 156 µM (active)
CCOc1ccc(NC(=O)CC(C)=O)cc1 | inactive | –

What follows are compounds tested against Nuclear respiratory factor 1 (Homo sapiens) (UniProt Q16656) (assay: ATG_NRF1_CIS: Attagene CIS-FACTORIAL HepG2 Assay for human Nuclear Respiratory Factor 1 (NRF1) Orphan Gene (AID 2282987)). Conditions: HepG2 NRF1 cis-element reporter, Attagene multiplex; actives raise or lower the signal.
Chain of Nuclear respiratory factor 1 (Homo sapiens) (Q16656 whole entry, looked up): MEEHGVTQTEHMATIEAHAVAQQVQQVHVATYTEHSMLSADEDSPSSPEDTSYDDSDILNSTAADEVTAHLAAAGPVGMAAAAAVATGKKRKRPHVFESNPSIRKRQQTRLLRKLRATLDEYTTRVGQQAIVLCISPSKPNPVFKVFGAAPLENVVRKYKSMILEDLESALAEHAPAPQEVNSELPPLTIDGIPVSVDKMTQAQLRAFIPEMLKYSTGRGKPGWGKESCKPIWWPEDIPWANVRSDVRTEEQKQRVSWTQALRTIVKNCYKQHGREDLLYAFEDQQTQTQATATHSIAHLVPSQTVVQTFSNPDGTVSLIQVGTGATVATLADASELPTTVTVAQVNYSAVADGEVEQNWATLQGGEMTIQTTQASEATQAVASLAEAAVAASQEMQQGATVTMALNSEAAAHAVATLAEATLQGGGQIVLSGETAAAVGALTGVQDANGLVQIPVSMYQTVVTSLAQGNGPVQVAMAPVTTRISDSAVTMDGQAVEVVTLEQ
Outline: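 HepG2 cells transiently transfected with multiple cis-regulated reporter units, exposed 24 h. Reporter mRNAs measured by RT-PCR, fluorescent labelling, HpaI digestion and capillary electrophoresis; bidirectional fitting against DMSO.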

Compound | outcome | AC50
O=C(c1ccccc1)C(O)c1ccccc1 (stereo unspecified) | inactive | –
C=CC(=O)OCCC#N | inactive | –
Cc1ncc([N+](=O)[O-])n1CCO | inactive | –
C=C(C)C(=O)OCCOCCOCCOC(=O)C(=C)C | inactive | –
C/C=C(\C)C(=O)OCCc1ccccc1 | inactive | –
CCCC(=O)C(CC)Sc1ccoc1C (stereo unspecified) | inactive | –
Nc1ccc2c(O)cc(S(=O)(=O)O)cc2c1 | inactive | –
COC(CC(C)CCCC(C)(C)O)OC (stereo unspecified) | inactive | –
CCC1CCCCC1 | inactive | –
CCCCCCCCCC(C)C=O (stereo unspecified) | inactive | –
CC(C)NCC(O)COc1ccc(CC(N)=O)cc1 (stereo unspecified) | inactive | –
CCCCCCOC(=O)C(C)C | inactive | –
CCCC(O)C(O)CO (stereo unspecified) | inactive | –
CCCCCCOCCOCCO | inactive | –
CCc1ccc(O)c(OC)c1 | inactive | –
CC(C)c1ccccc1O | inactive | –
C=C(C)C(=O)OCCOC1CC2CC1C1C=CCC21 (stereo unspecified) | inactive | –

Compound | outcome | AC50
O=C1OC(=O)c2c(Br)c(Br)c(Br)c(Br)c21 | inactive | –
CCOc1ccc(N=Nc2ccc(C=Cc3ccc(N=Nc4ccc(OCC)cc4)cc3S(=O)(=O)O)c(S(=O)(=O)O)c2)cc1 | inactive | –
COC(=O)c1ccc(C)cc1C1=NC(C)(C(C)C)C(=O)N1 (stereo unspecified) (tested in a mixture with another compound) | inactive | –
CC(=O)c1ccccn1 | inactive | –
CC1(C)CCC[C@]2(C)[C@H]3CCO[C@]3(C)CC[C@@H]12 | inactive | –
CCCC(C)=O | inactive | –
OCC(O)c1ccccc1 (stereo unspecified) | inactive | –
Cc1occc(=O)c1OC(=O)C(C)C | inactive | –
CCOc1ccccc1O | inactive | –
CC(C)(N=C=O)c1cccc(C(C)(C)N=C=O)c1 | inactive | –
O=C1NC2NC(=O)NC2N1 (stereo unspecified) | inactive | –
CCCCCCCCCCCC(=O)OCC(O)CO (stereo unspecified) | inactive | –
COc1cccc(OC)c1O | inactive | –
CC(C)(CO)[C@@H](O)C(=O)NCCC(=O)O | inactive | –
CCC(C)c1cc([N+](=O)[O-])cc([N+](=O)[O-])c1OC(=O)OC(C)C (stereo unspecified) | – | 143 µM (active)
CCOc1ccc(NC(=O)CC(C)=O)cc1 | inactive | –
